Experimental findings from PubChem BioAssay (NCI) are described below.

Compounds without any hit were thinned out: in the full panel of roughly 83,000, 20% have a hit.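 Negative percent growth values reflect cell death: -40 means 40% of the cells present at the start died, and -100 means all died.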 Unmarked numbers belong to inactive results. Calls of active or inactive are those of the source. How the source made its calls: active means growth percent below 10; inactive means the rest.

The assay concerns HL-60(TB) leukemia. The experiment in a line: NCI-60 one-dose screen, 48 h (100 = growth as untreated, 0 = no growth, -100 = all killed). Particulars: 10 µM unless noted.
On to `CCOC(=O)C1=C(C)NC(=O)NC1c1cccs1` (stereo not given), for which the growth is 60.5%.
For the compound `N#C/C(=C/N1C(=O)/C(=C/c2ccc([N+](=O)[O-])cc2)SC1=S)c1nc2ccccc2s1`, the growth is 93.3%.
With `O=c1[nH]cnc2c1ccn2C1OC(CO)C(O)C1O` (stereo not given), the growth is 34%.
Then `Cc1cc(O)ccc1C1=NN(c2ccc(S(C)(=O)=O)cc2)C(=O)CC1`, with 52.6%; and `CN1CCOCCN(C)Cc2ccc3ccc(cc3c2)CN(C)CCOCCN(C)Cc2ccc3ccc(cc3c2)C1`, with 20.7%.
In the case of `COC1=C(C)C(=O)N2[C@@H]1[C@H](c1ccccc1)OC21C=CC(=O)C=C1`, the growth was -11.2% (active).
As to `CCCCCCCCCCCCCCCCCC1=NCCCN1CCO`, the growth is 106%.
Take `O=C(O)CC1Cc2ccccc2C1C(=O)O` (stereo not given): the growth was 65%.
As to `COc1ccc(-c2csc(NC(=O)c3cc(OC)c(OC)c(OC)c3)n2)cc1`, the growth was 102%.
For `COc1ccc(/C=C2\Oc3cc(OCCCCCN4CCCCC4)ccc3C2=O)cc1OC` the value was 97.8%; for `O=C(CNC(=O)c1cccc2ccccc12)Nc1ccccc1Oc1ccccc1`, 7.14% (active); for `COc1ccc(C2CC(=O)c3c(nc4ccc(Cl)cc4c3N)C2)cc1` (stereo not given), 99.1%.
As for `Cc1ccc(S(=O)(=O)NCCCNc2nccc(-c3c(-c4ccccc4)nc4sccn34)n2)cc1`, the growth was -13.1% (active).
Then `Nc1nc(N)c2cc(Sc3cccc(C(F)(F)F)c3)ccc2n1`, with 24.6%; and `O=C1C(=O)c2ccccc2C(O)=C1CCCc1ccc(Oc2ccccc2)cc1`, with 44.3%.
